Test results from PubChem BioAssay AID1963822 (ICCB-Longwood Screening Facility, Harvard Medical School, 2024).
Values joined by “and” are separate entries in the source; they are usually repeats but may differ in a detail not shown here. Equal entries are not always repeated. In all, about 55,000 compounds went through this assay and about 90 (0.2%) were called active. No rule for the calls is given here. What follows is part of a selection rich in actives, with near analogues and random picks from the rest. Some structures have more than one record in an assay (separate samples or runs), and their calls can disagree.

Assay: anaerobic choline-dependent bacterial growth inhibition – minimal medium, absorbance (AID 1963822)
Settings: Gram-negative bacterium anaerobic choline minimal medium
[1] = measured here: choline growth z-score, timepoint 1, stronger effect = lower value

Row | SMILES | z-score (stronger effect = lower value) | z-score [1]
1 | CC(=O)Nc1ccc(N(C)CCCc2c(C)nn(C)c2C)c(C(=O)O)c1 | 0.96 (inactive) | 0.43
2 | O=C(CN(Cc1ccccc1)S(=O)(=O)c1ccc(Br)cc1)N1CCN(c2ccc(F)cc2)CC1 | 0.95 (inactive) | 0.76
3 | O=C(NCCN1CCOCC1)C1CCN(c2cncnc2N2CCCCC2)CC1 | 0.71 (inactive) | 0.79
4 | CCOC(=O)C1CCCN(C(=O)Cn2c(=O)c3ccccc3n3c(=S)sc(-c4ccccc4)c23)C1 (centres undefined) | 0.91 (inactive) | 0.36
5 | Cc1cc(C)n(CCc2nc(-c3ccc(Cl)cc3)no2)n1 | -0.52 (inactive) | -1.19
6 | Cc1[nH]nc2c1C(C(=O)c1cccc(Cl)c1)CC(=O)N2 (centres undefined) | 0.36 (inactive) | 0.1
7 | Clc1ccc(C(CNc2nn3cnnc3c3ccccc23)N2CCCCC2)cc1 (centres undefined) | -0.12 (inactive) | -0.1
8 | COc1ccc(-c2cc(Oc3cccc(C(=O)NC4CCCCC4)c3)ncn2)cc1 | 1.55 (inactive) | 1.41
9 | O=C(NC1CCCCC1)c1ccc(Cl)c(-n2nnc3cccnc32)c1 | 0.14 (inactive) | 0.44
10 | Cc1ccc2c(Cl)c(C(=O)Nc3onc4c3CCCC4)sc2c1 | 0.44 (inactive) | 0.27
11 | CCC1(CC)Cc2ccccc2-c2[nH]c(=O)n(CC3=CCCO3)c(=O)c21 | 0.12 (inactive) | -1.14
12 | COc1ccc2nc(-n3nc(C)c4c3NC(=O)CC4c3cc(Br)ccc3OC)sc2c1 (centres undefined) | -0.06 (inactive) | 0.15
13 | COc1ccc(-n2nnc3c(N4CCN(C(=O)CC5CCCC5)CC4)ncnc32)cc1 | -0.34 (inactive) | 0.31
14 | Brc1ccc(-c2nn[nH]n2)cc1 | -1.32 (inactive) | -1.04
15 | Cc1ccc(C2C3=C(CCCC3=O)Nc3ccccc3N2C(=O)c2ccccc2)cc1 (centres undefined) | -0.78 (inactive) | 0.3
16 | Cc1nn(CC(=O)NCCc2c[nH]c3ccccc23)c(=O)c2noc(C)c12 | -1.18 (inactive) | -0.02
17 | CCOc1cc(-c2noc(CCCC(=O)Nc3cccnc3)n2)ccc1OC | -0.11 (inactive) | -0.21
18 | O=C(CSc1ccccc1)N1CCN(Cc2cc(=O)n3nc(-c4ccccc4F)sc3n2)CC1 | 0.75 (inactive) | 0.13
19 | O=C(CC1CCCC1)N1CCN=C1N1CCCC1 | -1.26 (inactive) | -0.58
20 | COc1ccc(C2N=C(Nc3ccc(C(C)C)cc3)Nc3nc(C)cc(=O)n32)cc1OC (centres undefined) | 0.3 (inactive) | -0.84
21 | C=CCSc1n[nH]c(NC(C)=O)n1 | 0.76 (inactive) | 0.64
22 | O=C(Cc1nnc(NC(=O)Nc2cccc(Cl)c2)s1)NCc1ccccc1 | 0.49 (inactive) | 0.9
23 | O=C1CN(C(=O)CSc2ccc(Cl)cc2)c2ccccc2N1 | -2.07 (inactive) | -0.23
24 | O=C(NC1CC1)c1snc(-c2ccccn2)c1NC(=O)C1CC1 | 0.58 (inactive) | 1.01
25 | Cc1nc(-c2cc(S(=O)(=O)N3CCN(c4ccccc4F)CC3)c(C)s2)cs1 | 1.43 (inactive) | 0.83
26 | CC(=O)N1CCc2cc(N3CC(C(=O)N4CCC5(CC4)OCCO5)CC3=O)ccc21 (centres undefined) | -1.2 (inactive) | -0.84

Row | SMILES | z-score (stronger effect = lower value) | z-score [1]
27 | Cc1nc(N2CCC(C(=O)N3CCOCC3)CC2)c2c(C)c(C)oc2n1 | -0.5 (inactive) | -0.48
28 | O=C(O)c1cc(N2CCN(c3ccc(Cl)cc3)CC2)ccc1NC(=O)C1CCC1 | 0.22 (inactive) | 0.14
29 | Cc1ccc(-n2nc(N3CCCN(C(=O)C4CCC4)CC3)ccc2=O)cc1C | -0.57 (inactive) | 1.18
30 | CCc1nc(-c2ccc(C(=O)NCC(=O)Nc3ccc(Cl)cc3)cc2)no1 | -0.03 (inactive) | -0.94
31 | O=C(NCc1ccc2c(c1)OCO2)c1ccc(-c2noc(C3CC3)n2)cc1 | 0.36 (inactive) | 0.22
32 | Cc1cccc(-c2nn3c(=O)cc(CN4CCN(C(=O)c5cccc(Br)c5)CC4)nc3s2)c1 | 0.88 (inactive) | 0.71
33 | Cc1ccc2c(c1)c1c(n2CC(O)CNCc2ccccc2)CCCC1 (centres undefined) | -2.96 (active) | -0.69
34 | O=C(NC1CCCc2ccccc21)c1ccc(-c2cc(N3CCOCC3)ncn2)cc1 (centres undefined) | 0.49 (inactive) | -1.29
35 | CCOc1ccc(-c2cc(C(=O)Oc3ccc(OC)cc3)no2)cc1 | -0.02 (inactive) | 0.37
36 | COc1ccc(NC(=O)CSc2nc3ccccc3n2Cc2ncc(C)c(OC)c2C)cc1 | 0.8 (inactive) | 0.74
37 | O=C(NC1CC1)C1CCCN(c2ccc3cc(S(=O)(=O)N4CCCCC4)ccc3n2)C1 (centres undefined) | -0.89 (inactive) | -0.76
38 | O=c1c(S(=O)(=O)c2ccc(F)c(Cl)c2)c[nH]c2c(F)cc(Cl)cc12 | -1.66 (inactive) | -1.06
39 | CN(C)C(=O)CN1C(=O)COc2ccc(C(=O)NCc3ccc4c(c3)OCO4)cc21 | 0.4 (inactive) | 0.23
40 | COc1ccc(NC(=O)c2ccc(-c3nc(-c4ccccc4)no3)cc2)cc1 | -1.61 (inactive) | -1.39
41 | O=S(=O)(c1ccc2c(c1)CCCC2)N1CCC2(CC1)Nc1cc(F)ccc1-n1cccc12 | -0.8 (inactive) | -0.36
42 | CN(C)C(=O)c1cc2c(s1)CCC(C(=O)N(C)C)C2 (centres undefined) | 0.34 (inactive) | 0.33
43 | O=C(CSCc1nc2cccnc2n1C1CCCCC1)NCc1cccc(F)c1 | 0.62 (inactive) | 1.42
44 | COc1ccc(OC)c(CNC(=O)C2CCCN(c3ncnc4c3oc3ccccc34)C2)c1 (centres undefined) | -0.39 (inactive) | -0.94
45 | O=C(Cc1csc(NC(=O)Nc2ccc(Cl)cc2)n1)Nc1cccc(Cl)c1 | -2.04 (active) | -1.2
46 | Cc1nc(-c2ccc(C)c(S(=O)(=O)N3CCC(C(=O)N4CCN(c5ccc(F)cc5)CC4)CC3)c2)no1 | 0.78 (inactive) | 0.51
47 | CC1CCN(CCCNC(=O)Cc2ccc(NC(=O)N3CCSc4ncccc43)cc2)CC1 | 1.04 (inactive) | 0.79
48 | COc1cccc(CSc2nc3c(-c4ccccc4)c[nH]c3c(=O)[nH]2)c1 | 0.44 (inactive) | -0.28
49 | O=S(=O)(Cc1ccccc1)N1CCCC1c1ccc(Cl)cc1 (centres undefined) | -0.27 (inactive) | -0.13
50 | O=C(NCCc1cnc[nH]1)c1ccc(Cn2c(SCc3ccc(F)cc3)nc3cccnc32)cc1 | -0.7 (inactive) | -0.94
51 | O=C(Nc1ccc(Br)cc1F)N1CCN(c2cc(-c3ccccc3)ncn2)CC1 | -1.08 (inactive) | -1.03
52 | COc1ccc(CSc2nccc3c2ccn3CC(=O)NCc2ccc3c(c2)OCO3)cc1 | 1.77 (inactive) | 1.27

Row | SMILES | z-score (stronger effect = lower value) | z-score [1]
53 | CCCC(=O)Nc1cccc(OCc2cc(=O)n3ccccc3n2)c1 | 0.39 (inactive) | 0.6
54 | CCOc1ccc(NC(=O)NCCn2c(C(F)(F)F)nc3ccccc32)cc1 | 0.3 (inactive) | 0.45
55 | Cc1nc(-c2csc(S(=O)(=O)N3CCCC(C(=O)N4CCCCC4)C3)c2)no1 (centres undefined) | 0.63 (inactive) | -0.32
56 | O=S(=O)(c1ccc2c(c1)-c1oncc1CO2)N1CCN(C(c2ccccc2)c2ccccc2)CC1 | 0 (inactive) | -0.77
57 | COC(=O)C1=CN(C)S(=O)(=O)N=C1C | 1.05 (inactive) | 0.71
58 | CCOC(=O)c1cnc(SC(CC)C(=O)Nc2ccc(Br)cc2)nc1N (centres undefined) | 0.81 (inactive) | 0.87
59 | CCSc1nc2ccc(NS(=O)(=O)Cc3cc(C)ccc3C)cc2s1 | 1.35 (inactive) | 0.62
60 | CCC1Oc2cc(S(=O)(=O)N3CCCC(C(=O)N4CCc5ccccc54)C3)c(C)cc2NC1=O (centres undefined) | 0.06 (inactive) | -0.03
61 | CCC(Sc1nnc(-c2ccccc2NC(C)=O)c(=O)[nH]1)C(=O)Nc1c(C)cc(C)cc1C (centres undefined) | 0.57 (inactive) | -0.51
62 | COC(=O)CSc1nc2cc(-c3ccccc3)sc2c(=O)n1C | 0.31 (inactive) | 0.31
63 | C=CCn1c(=O)c(=O)n(Cc2ccc(C(=O)N3CCC(N4CCCCC4)CC3)cc2)c2ccccc21 | 0.52 (inactive) | 0.14
64 | COc1ccccc1N1CCN(c2ccc(=O)n(CC(=O)NCc3ccccn3)n2)CC1 | -0.67 (inactive) | -0.7
65 | COc1ccc(-c2cc3nc(C)cc(N4CCOCC4)n3n2)cc1OC | 0.32 (inactive) | -0.41
66 | Cc1csc2ncc(C(=O)N3CCCCCC3)c(=O)n12 | -0.29 (inactive) | -0.07
67 | Cc1nn(-c2ccccc2)c2sc(C(=O)N3CCN(c4cccc(Cl)c4)CC3)cc12 | 0.97 (inactive) | 1.5
68 | COc1ccc(CN2CCCC2c2cc(C)on2)cc1CN1CCOCC1 (centres undefined) | -1.52 (inactive) | -0.66
69 | COc1cccc(NC(=O)c2ccc(-n3nc(N4CCCC4)ccc3=O)cc2)c1 | -0.3 (inactive) | -0.77
70 | CN1CCC[C@@H]1CCO[C@](C)(c1ccccc1)c1ccc(Cl)cc1 | -1.24 (inactive) and -1.63 (active) and 0.92 (inactive) | 0.36 and -2.85 and -1.59
71 | CCN1CCN(S(=O)(=O)c2ccc(C)cc2C)c2cccnc21 | -0.02 (inactive) | -0.19
72 | Cc1ccccc1C1CC(=O)c2cnc3c(-c4ccc(F)cc4)c(C)nn3c2C1 (centres undefined) | 0.81 (inactive) | 0.27
73 | CNC(=O)c1ccc(NC(=O)N2CCCCc3ccccc32)cc1 | 0.76 (inactive) | -0.19
74 | COc1ccccc1CNc1ncc2nc(-c3ccccc3)oc2n1 | -0.72 (inactive) | -0.32
75 | O=C(COc1ccccc1)Nc1noc(-c2ccccc2)n1 | -2.24 (inactive) | -0.92
76 | COC(=O)Cn1nc2c(-c3nc(-c4ccc(Cl)cc4)no3)cccn2c1=O | -0.55 (inactive) | -1.3
77 | CS(=O)(=O)NC1CCN(C(=O)C2CCCC2)C1 (centres undefined) | 0.08 (inactive) | 0.92
